Records with an inconclusive call do not appear. Values without a mark were called inactive. Active and inactive are the calls of the source. Calls follow the shape of the dose curve; as a rule, active = well fitted curve in the direction sought with a large enough effect; inconclusive = small, poorly fitted or top-dose-only effect, or another doubt; inactive = no such curve, though single readings can be large; an effect the other way counts as inactive or inconclusive.
Tested on: not listed separately
Assay: Primary qHTS for inhibitors of La Crosse Virus (LACV) - induced cell death in SH-SY5Y cells (AID 1508616);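 also: 0% = infected DMSO wells and 100% = uninfected DMSO wells; higher means more rescue of cells from virus-induced death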
Conditions: SH-SY5Y LACV cytopathicity rescue, ATP luminescence, 6 d; series mostly up to 4.29 µM; activity change: at the top concentration
Outline: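 SH-SY5Y, 6000 cells/well; cpd via pin tool in DMSO; LACV 0.01 MOI; 6 d 37C 5% CO2; ATPLite, 5 min RT; luminescence normalized to ±virus DMSO controls.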
Also: top concentration of the series differs between compounds.

Row | Compound | activity change | outcome
1 | C[N+]1(CCF)[C@@H]2CC[C@H]1CC(OC(=O)C(O)(c1ccccc1)c1ccccc1)C2 (some centres undefined) | 16% | –
2 | C[C@@H]1CC2=CC(=O)CC[C@@H]2[C@H]2CC[C@@]3(C)[C@@H](CC[C@]3(C)O)[C@@H]21 | 10.9% | –
3 | c1ccc(CN2CCNCC2)cc1 | 1.98% [at 20.4 µM] | –
4 | C[C@]12Cc3cn[nH]c3C[C@@H]1CC[C@@H]1[C@@H]2CC[C@@]2(C)[C@H]1CC[C@]2(C)O | 10.8% | –
5 | C=CCC1([C@H](C)CCC)C(=O)NC(=O)NC1=O | 8.35% [at 8.54 µM] | –
6 | NC1=NC(=O)C(c2ccccc2)O1 (centres undefined) | -13.9% | –
7 | COc1cccc(C(=O)CCN[C@@H](C)[C@H](O)c2ccccc2)c1 | -14.8% | –
8 | C[C@@H](N)[C@@H](O)c1ccccc1 | -4.74% | –
9 | COc1cc(OC)c(OC)cc1C=O | 3.98% [at 8.54 µM] | –
10 | O=C(N/N=C/c1ccc([N+](=O)[O-])o1)c1cc([N+](=O)[O-])cc([N+](=O)[O-])c1O | -4.51% | –
11 | O=C1c2ccccc2C(=O)c2ccccc21 | -4.66% [at 1.78 µM] | –
12 | C[C@H](N)C(=O)c1ccccc1 | -6.89% [at 9.63 µM] | –
13 | CCN[C@H](C)Cc1cccc(C(F)(F)F)c1 | -2.96% [at 8.54 µM] | –
14 | [N-]=[N+]=CC(=O)OC[C@H](N)C(=O)O | -7.78% | –
15 | COc1cc(CCN)cc(OC)c1OC | 42.6% [at 9.63 µM] | –
16 | CCN[C@@H](C)Cc1ccccc1 | 0.863% [at 9.63 µM] | –

Row | Compound | activity change | outcome
17 | C[C@H]1[C@@H]2Cc3ccc(O)cc3[C@@]1(C)CCN2C | -23.9% [at 21.5 µM] | –
18 | CCCCC/C=C\C/C=C\C/C=C\C/C=C\CCCC(=O)NCC(=O)O | – | inactive
19 | C[C@]12CC[C@H]3[C@@H](CC[C@@]45O[C@H]4C(O)=C(C#N)C[C@]35C)[C@H]1CC[C@H]2O | -0.293% | –
20 | CN1CC[C@]23c4c5ccc(O)c4O[C@H]2[C@@H](O)CC[C@H]3[C@H]1C5 | 4.5% [at 8.54 µM] | –
21 | CN1CCC(O)(c2ccc(F)cc2)C(C(=O)c2ccc(F)cc2)C1 (centres undefined) | -7.42% | –
22 | O=C(O)CCCc1ccc(N(CCCl)CCCl)cc1 | 10.7% | –
23 | CCCCCCC(=O)CCCCCC/C=C/C[C@@H](O)[C@H](O)[C@@](N)(CO)C(=O)O | -21.4% [at 1.78 µM] | –
24 | Nc1ccccc1C(=O)O | -4.79% | –
25 | CCCOC(=O)c1cncn1C(C)c1ccccc1 (centres undefined) | 23.8% | –
26 | O=C1c2ccccc2C(=O)C1C(=O)C(c1ccccc1)c1ccccc1 | -2.13% | –
27 | CC(Cc1ccccc1)N(C)Cc1ccco1 (centres undefined) | 12.3% | –
28 | O=C(Nc1ccc(Br)cc1)c1cc(Br)cc(Br)c1O | 23.2% | –
29 | COc1c2c(cc3c1OCO3)CCN(C)C2 | 13% | –
30 | COP(=S)(OC)Oc1ccc(S(=O)(=O)N(C)C)cc1 | 31.6% | –
31 | CCN[C@@H](C)Cc1cccc(C(F)(F)F)c1 | 12.8% | –
32 | O=c1[nH]c2ccccc2n1C1CCNCC1 | -6.51% | –

Biological target: Calcium and integrin-binding protein 1 (Homo sapiens) (UniProt Q99828)
Assay: Primary qHTS for Identification of Calcium Integrin Binding Protein 1 (CIB1) Competitor (AID 1508620);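 also: GST tagged CIB1 binding a fluorescein labelled alphaIIb integrin peptide tracer; % is scaled to controls: 0 for no effect and ±100 for the full control effect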
Conditions: CIB1-GST / FITC-alphaIIb peptide fluorescence polarization; series mostly up to 114 µM; activity change, negative = inhibition: at the top concentration
Outline: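 Fluorescence polarization competition: GST-tagged CIB1 (1 uM final) preincubated with compound 15 min at room temperature, then FITC-labelled alphaIIb peptide (100 nM final) added. After 15 min at room temperature, polarization read at Ex 480/Em 540.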

Sequence of Calcium and integrin-binding protein 1 (Homo sapiens) (Q99828 whole entry, looked up): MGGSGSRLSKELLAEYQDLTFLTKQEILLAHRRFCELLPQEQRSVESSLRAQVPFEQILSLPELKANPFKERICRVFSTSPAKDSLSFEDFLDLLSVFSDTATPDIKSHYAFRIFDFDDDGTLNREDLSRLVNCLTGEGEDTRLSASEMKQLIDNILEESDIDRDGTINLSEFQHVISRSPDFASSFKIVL

Row | Compound | activity change, negative = inhibition | Potency
33 | C[N+]1(CCF)[C@@H]2CC[C@H]1CC(OC(=O)C(O)(c1ccccc1)c1ccccc1)C2 (some centres undefined) | 7.53% | –
34 | C[C@@H]1CC2=CC(=O)CC[C@@H]2[C@H]2CC[C@@]3(C)[C@@H](CC[C@]3(C)O)[C@@H]21 | -3.29% | –
35 | c1ccc(CN2CCNCC2)cc1 | 1.75% [at 384 µM] | –
36 | C[C@]12Cc3cn[nH]c3C[C@@H]1CC[C@@H]1[C@@H]2CC[C@@]2(C)[C@H]1CC[C@]2(C)O | -1.19% | –
37 | C=CCC1([C@H](C)CCC)C(=O)NC(=O)NC1=O | 0.766% [at 228 µM] | –
38 | NC1=NC(=O)C(c2ccccc2)O1 (centres undefined) | 0.862% | –
39 | COc1cccc(C(=O)CCN[C@@H](C)[C@H](O)c2ccccc2)c1 | -1.01% | –
40 | C[C@@H](N)[C@@H](O)c1ccccc1 | 6.06% | –
41 | COc1cc(OC)c(OC)cc1C=O | – | inactive
42 | O=C(N/N=C/c1ccc([N+](=O)[O-])o1)c1cc([N+](=O)[O-])cc([N+](=O)[O-])c1O | -16% | –
43 | O=C1c2ccccc2C(=O)c2ccccc21 | 3.96% [at 57.7 µM] | –
44 | C[C@H](N)C(=O)c1ccccc1 | 4.42% [at 228 µM] | –
45 | CCN[C@H](C)Cc1cccc(C(F)(F)F)c1 | -2.78% [at 228 µM] | –
46 | [N-]=[N+]=CC(=O)OC[C@H](N)C(=O)O | -3.14% | –
47 | COc1cc(CCN)cc(OC)c1OC | 1.98% [at 228 µM] | –
48 | CCN[C@@H](C)Cc1ccccc1 | 2.57% [at 228 µM] | –

Row | Compound | activity change, negative = inhibition | Potency
49 | C[C@H]1[C@@H]2Cc3ccc(O)cc3[C@@]1(C)CCN2C | -3.8% [at 573 µM] | –
50 | CCCCC/C=C\C/C=C\C/C=C\C/C=C\CCCC(=O)NCC(=O)O | -19.4% | –
51 | C[C@]12CC[C@H]3[C@@H](CC[C@@]45O[C@H]4C(O)=C(C#N)C[C@]35C)[C@H]1CC[C@H]2O | 6.85% | –
52 | CN1CC[C@]23c4c5ccc(O)c4O[C@H]2[C@@H](O)CC[C@H]3[C@H]1C5 | 2.83% [at 228 µM] | –
53 | CN1CCC(O)(c2ccc(F)cc2)C(C(=O)c2ccc(F)cc2)C1 (centres undefined) | -2.18% | –
54 | O=C(O)CCCc1ccc(N(CCCl)CCCl)cc1 | – | inactive
55 | CCCCCCC(=O)CCCCCC/C=C/C[C@@H](O)[C@H](O)[C@@](N)(CO)C(=O)O | 3.71% [at 57.7 µM] | –
56 | Nc1ccccc1C(=O)O | 2.96% | –
57 | CCCOC(=O)c1cncn1C(C)c1ccccc1 (centres undefined) | 3.32% | –
58 | O=C1c2ccccc2C(=O)C1C(=O)C(c1ccccc1)c1ccccc1 | -7.49% | –
59 | CC(Cc1ccccc1)N(C)Cc1ccco1 (centres undefined) | 3.69% | –
60 | O=C(Nc1ccc(Br)cc1)c1cc(Br)cc(Br)c1O | -5.17% | –
61 | COc1c2c(cc3c1OCO3)CCN(C)C2 | 0.962% | –
62 | COP(=S)(OC)Oc1ccc(S(=O)(=O)N(C)C)cc1 | 0.21% | –
63 | CCN[C@@H](C)Cc1cccc(C(F)(F)F)c1 | 2.13% | –
64 | O=c1[nH]c2ccccc2n1C1CCNCC1 | -2.42% | –

— PubChem BioAssay (NCATS)
